DT40 TDP1 CPT – growth inhibition of DT40 Tdp1-/-;hTDP1 cells with camptothecin (screen for TDP1 inhibitors). AID 686979. chicken DT40 Tdp1-/-;hTDP1 cells + 20 nM CPT, ATP luminescence, 48 h. Potency, µM (series often up to 46.2 µM), without a hit: top-dose activity change, negative = growth inhibition, most hits filed as inhibitors. 420,000 tested, 12% active; also: % is scaled to controls: 0 for no effect and ±100 for the full control effect; nearly all actives have a fitted effect of over 55% in size
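Chicken DT40 Tdp1-/- cells complemented with human TDP1, 400 cells/well, exposed to compounds plus 20 nM camptothecin for at least 48 h at 37 C; viability read as ATP content by CellTiter-Glo luminescence.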
ATXN viability – reduces viability in counter-screen for ATXN expression inhibitors; 400,000 tested, 0.49% active; Potency, µM (titrated, usually from 56.7 µM), most hits filed as cytotoxic; AID 651635; S2 cells (HEK-293 line with an ATXN2-luciferase reporter) viability, CellTiter-Fluor protease fluorescence, 24 h; also: nearly all actives have a fitted effect of over 40% in size
TDP1 cell noCPT – qHTS for Inhibitors of human tyrosyl-DNA phosphodiesterase 1 (TDP1): qHTS in cells in absence of CPT. DT40 Tdp1-/- hTDP1 cells, no CPT, ATP luminescence, 48 h. Potency, µM (series often up to 46.2 µM), without a hit: at the top dose activity change, negative = growth inhibition, most hits filed as inhibitors. 420,000 tested, 15% active. AID 686978, 2013; also: % is scaled to controls: 0 for no effect and ±100 for the full control effect; nearly all actives have a fitted effect of over 55% in size
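Cells were dispensed at 400 per well, compounds added by pin tool, plates incubated ≥48 hr at 37 °C, then CellTiter-Glo added for 30 min at room temperature before luminescence reading. Line: DT40 Tdp1-/- complemented with hTDP1; camptothecin omitted.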
ATXN2 expr inh – inhibitors of ATXN2 expression | HEK-293 ATXN2-luciferase reporter, luminescence, 24 h | Potency, µM (top dose mostly 57 µM), for inactives: at the highest dose activity change, negative = inhibition, most hits filed as inhibitors | 360,000 tested, 0.72% active | AID 1745845; also: % is scaled to controls: 0 for no effect and ±100 for the full control effect; nearly all actives have a fitted effect of over 55% in size
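qHTS (up to 57 uM final) was run with 24 h compound exposure of reporter cells at 37 °C. Each well was multiplexed: SteadyGlo luminescence measured ATXN2-luciferase expression after a fluorogenic Gly-Phe-AFC viability readout (25 uM final).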
HepG2 tox – kills HepG2 cells in TGF-b inhibitor counter-screen; HepG2 CAGA-GFP viability, ATP luminescence, 18 h; Potency, µM (top dose mostly 46.1 µM), inactives show at the highest dose activity change, negative = cytotoxicity, hits mostly cytotoxic; 410,000 tested, 0.76% active; AID 588856
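CellTiter-Glo luminescence gave cytotoxicity after 18 hours at 37 degrees C. The cells were HepG2 CAGA-GFP in 1% FBS DMEM, stimulated with 500 pg/mL TGF-beta after compound addition. %Activity was normalised to no-cell wells (complete cell-killing) and DMSO (no toxicity), and curves were fitted and classified.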
TGFb SMAD3 inh – TGF-b pathway inhibition | Potency, µM (top dose mostly 46.1 µM), for the others: at the highest dose activity, negative = inhibition, usual class: inhibitors | 410,000 tested, 1.2% active | HepG2 CAGA-GFP TGF-b/SMAD3 reporter, GFP fluorescence, 18 h; TGF-beta stimulated, 500 pg/mL final; also: % is scaled to controls: 0 for no effect and ±100 for the full control effect; nearly all actives have a fitted effect of over 65% in size
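Inhibition of TGF-beta-driven CAGA-GFP reporter expression in HEPG2 cells is measured by cellular GFP fluorescence after 18 h stimulation with 500 pg/mL recombinant TGF-beta in 1% FBS medium at 37 degrees C.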
The depositor's hits bear a star; i = inactive; ? = inconclusive; · = not tested or not shown. Compounds with a hit are over-represented: about 17% of the library has one in this group of screens. Calls follow the shape of the dose curve; as a rule, active = well fitted curve in the direction sought with a large enough effect; inconclusive = small, poorly fitted or top-dose-only effect, or another doubt; inactive = no such curve, though single readings can be large; an effect the other way counts as inactive or inconclusive. Potency is read from the fitted curve at half-maximal effect.

SMILES	DT40 TDP1 CPT	ATXN viability	TDP1 cell noCPT	ATXN2 expr inh	HepG2 tox	TGFb SMAD3 inh
CCc1nc(C)cn1S(=O)(=O)c1ccc(Cl)c(Cl)c1Cl	18µM*	i	21µM*	-20%	-14%	?
NC(=O)c1ccc(NC(=O)COC(=O)c2cc3ccccc3cc2O)cc1	1%	i	1%	1%	-2%	11%
CCOC(=O)c1ccc(NC2=CC(c3ccc(F)cc3)N(c3ccc(C(=O)OCC)cc3)C2=O)cc1 (stereo not given)	16µM*	i	18µM*	0%	-8%	-3%
COc1ccc(C(=O)CN2C(=O)c3ccccc3S2(=O)=O)cc1	8%	i	-6%	0.5µM*	-26%	0%
COc1cc(Cl)c(C)cc1NC(=O)c1cc2c(s1)-c1c(C)cccc1OC2	-15%	i	?	-15%	-17%	-20%
COc1ccc(-n2c(SCc3nnc(-c4ccccc4)o3)nnc2-c2ccccc2)cc1	-8%	?	?	-7%	-21%	-9%
COc1ccc(S(=O)(=O)N2c3ccccc3OCC2c2ccccc2)cc1 (stereo not given)	18µM*	i	23µM*	?	-11%	12%
O=C(CNC(=O)c1cccs1)OCc1c(F)cccc1Cl	30%	i	5%	11%	-1%	-4%
CN(C)c1ccc(CNC(=O)CCCn2ccc3cc(S(=O)(=O)N4CCCC4)ccc32)cc1	?	?	18µM*	-17%	-27%	0%
COc1cccc(CCNS(=O)(=O)CCNC(=O)c2cccc(OC)c2)c1	-29%	i	-29%	-2%	-1%	25%
COc1ccc(N2CCN(C(=O)c3ccc(CNS(=O)(=O)c4ccc(C)cc4)cc3)CC2)cc1	?	i	12µM*	-17%	-28%	-15%
Cn1c(=N)n(CC(=O)c2ccc(Cl)c(Cl)c2)c2ccccc21	13µM*	?	16µM*	·	-8%	8%
COc1ccccc1NS(=O)(=O)c1cccc(NC(=O)NCCCl)c1	21µM*	i	?	7%	8%	-8%
COC(=O)C1=C(C(=O)OC)SC(=C2C(=S)C(C)(C)N(C(=O)CC(C)C)c3ccccc32)S1	26µM*	?	?	?	-5%	-28%
O=C1OC(CCl)CN1Cc1ccc([N+](=O)[O-])cc1 (stereo not given)	-5%	i	-7%	3%	-16%	13%
CS(=O)(=O)CCCCN=C=S	?	·	18µM*	·	·	·
CC(=O)Nc1ccc(CN(C)c2c(C)nc3ccc(C(=O)NCCCn4ccnc4)cn23)cc1	12%	i	7%	5%	5%	16%
Cc1ccc(-n2nc(C(=O)N3CCN(c4ccccc4F)CC3)c3c4ccccc4n(C)c3c2=O)cc1	-27%	i	-6%	5%	7%	2%
CCCc1nc2ccccc2c(=O)n1NC(=O)c1c(O)c2cccc3c2n(c1=O)CCC3	?	i	16µM*	5%	-6%	-4%
Cc1cc(OC(C)C(=O)NCc2ccccn2)c2c(C)c(C)c(=O)oc2c1 (stereo not given)	3%	?	1%	4%	4%	15%
COc1ccc(CCNC(=O)c2ccc3c(c2)nc2n3CCOC2)cc1OC	3%	·	4%	·	12%	-21%
COc1cc(/C=C(\C(=O)O)c2ccc(S(=O)(=O)N3CCCC3)s2)ccc1OCCC(C)C	23µM*	i	?	0%	-13%	-1%
CC(=O)c1ccc(N(C)C)cc1	-4%	i	-8%	4%	7%	17%
C[C@H](CO)N1C[C@H](C)[C@H](CN(C)S(=O)(=O)c2ccc3ccccc3c2)OCc2cnnn2CCCC1=O	?	i	?	3%	-54%	-5%
Cc1ccc(C(=O)O/N=C\c2ccc(N3CCCCC3)c([N+](=O)[O-])c2)cc1	?	i	13µM*	-2%	-3%	26%
CCCC(C(=O)NCCC(C)C)N(Cc1ccc(OC)cc1)C(=O)c1snc(C(N)=O)c1N (stereo not given)	?	24µM*	?	15%	-18%	0%

Source: PubChem (National Center for Advancing Translational Sciences (NCATS))
